The target of assay [1] is T1, Serine/threonine-protein kinase D2 (Homo sapiens) (UniProt Q9BZL6).
T1 sequence (whole entry): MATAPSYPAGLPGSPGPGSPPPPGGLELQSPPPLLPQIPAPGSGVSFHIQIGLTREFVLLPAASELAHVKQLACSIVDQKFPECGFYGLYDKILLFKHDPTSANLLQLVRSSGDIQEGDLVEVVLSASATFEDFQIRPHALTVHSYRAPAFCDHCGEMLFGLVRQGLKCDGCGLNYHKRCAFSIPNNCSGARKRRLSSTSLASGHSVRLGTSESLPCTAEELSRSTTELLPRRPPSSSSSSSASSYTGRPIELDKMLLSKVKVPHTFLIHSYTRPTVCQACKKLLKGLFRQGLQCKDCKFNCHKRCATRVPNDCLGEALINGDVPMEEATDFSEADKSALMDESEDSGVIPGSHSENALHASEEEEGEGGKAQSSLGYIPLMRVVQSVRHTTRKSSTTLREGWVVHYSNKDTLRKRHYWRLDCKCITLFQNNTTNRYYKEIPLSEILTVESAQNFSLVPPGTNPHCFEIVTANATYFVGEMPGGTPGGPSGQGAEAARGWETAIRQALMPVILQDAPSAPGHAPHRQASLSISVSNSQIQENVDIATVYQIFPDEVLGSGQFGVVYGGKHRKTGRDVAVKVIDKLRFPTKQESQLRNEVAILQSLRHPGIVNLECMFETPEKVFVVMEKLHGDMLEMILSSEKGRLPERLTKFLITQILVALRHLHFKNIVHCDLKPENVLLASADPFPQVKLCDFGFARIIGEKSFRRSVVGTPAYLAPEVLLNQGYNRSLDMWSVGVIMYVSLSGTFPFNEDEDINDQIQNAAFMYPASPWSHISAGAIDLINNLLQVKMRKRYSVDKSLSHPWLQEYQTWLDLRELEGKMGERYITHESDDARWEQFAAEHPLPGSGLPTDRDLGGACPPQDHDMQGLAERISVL
The settings on record: at 1 µM.

For assay [2], the target named is T1, Serine/threonine-protein kinase D2 (Homo sapiens). As to conditions: at 10 µM.
Assay [3] deals with T2, cGMP-dependent protein kinase 1 (Homo sapiens) (UniProt Q13976).
T2 sequence (whole entry): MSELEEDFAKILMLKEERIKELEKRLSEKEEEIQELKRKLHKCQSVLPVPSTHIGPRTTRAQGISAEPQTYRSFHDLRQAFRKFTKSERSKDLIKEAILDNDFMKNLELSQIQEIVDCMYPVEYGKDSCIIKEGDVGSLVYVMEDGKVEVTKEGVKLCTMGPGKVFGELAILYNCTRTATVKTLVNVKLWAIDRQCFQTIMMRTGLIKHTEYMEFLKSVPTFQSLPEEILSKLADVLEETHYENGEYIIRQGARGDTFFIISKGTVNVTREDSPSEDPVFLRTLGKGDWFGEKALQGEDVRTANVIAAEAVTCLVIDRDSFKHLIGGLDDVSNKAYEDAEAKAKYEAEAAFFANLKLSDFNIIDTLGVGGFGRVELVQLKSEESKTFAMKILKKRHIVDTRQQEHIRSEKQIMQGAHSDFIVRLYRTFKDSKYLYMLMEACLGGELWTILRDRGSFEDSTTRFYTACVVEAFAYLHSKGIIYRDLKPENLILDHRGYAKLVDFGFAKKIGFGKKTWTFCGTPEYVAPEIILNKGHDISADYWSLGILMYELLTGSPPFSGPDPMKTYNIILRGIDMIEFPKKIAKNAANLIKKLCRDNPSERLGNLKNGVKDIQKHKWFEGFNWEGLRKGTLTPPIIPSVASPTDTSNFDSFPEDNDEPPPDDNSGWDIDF
As to conditions: at 1 µM.

The target in assay [4] is T2, cGMP-dependent protein kinase 1 (Homo sapiens). The settings on record: at 10 µM.
Assay [5] shares this target. As to conditions: at 1 µM. This is another data set of the same source.
For assay [6] the target is unchanged. As to conditions: at 10 µM. This is another data set of the same source.
In assay [7] the target is T3, MAP kinase-activated protein kinase 5 (Homo sapiens) (UniProt Q8IW41).
T3 sequence (whole entry): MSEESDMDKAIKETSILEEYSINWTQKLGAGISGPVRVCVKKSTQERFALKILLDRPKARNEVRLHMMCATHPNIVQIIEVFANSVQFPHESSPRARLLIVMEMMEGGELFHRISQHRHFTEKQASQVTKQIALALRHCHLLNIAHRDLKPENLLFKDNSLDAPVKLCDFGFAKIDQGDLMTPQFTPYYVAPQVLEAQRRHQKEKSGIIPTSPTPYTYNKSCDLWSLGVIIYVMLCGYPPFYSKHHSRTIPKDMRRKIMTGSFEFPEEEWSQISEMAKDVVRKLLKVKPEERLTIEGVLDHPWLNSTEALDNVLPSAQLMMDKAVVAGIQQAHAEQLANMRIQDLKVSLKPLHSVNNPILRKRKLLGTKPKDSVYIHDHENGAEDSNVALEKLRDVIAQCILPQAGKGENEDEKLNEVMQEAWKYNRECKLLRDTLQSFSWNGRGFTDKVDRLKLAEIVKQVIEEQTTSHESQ
As to conditions: at 1 µM.

The target of assay [8] is T3, MAP kinase-activated protein kinase 5 (Homo sapiens). As to conditions: at 10 µM.
Assay [9] addresses Serine/threonine-protein kinase N2 (Homo sapiens) (UniProt Q16513). As to conditions: at 1 µM.
The target is the same in assay [10]. As to conditions: at 10 µM.

Sequence of Serine/threonine-protein kinase N2 (Homo sapiens) (Q16513 whole entry, looked up): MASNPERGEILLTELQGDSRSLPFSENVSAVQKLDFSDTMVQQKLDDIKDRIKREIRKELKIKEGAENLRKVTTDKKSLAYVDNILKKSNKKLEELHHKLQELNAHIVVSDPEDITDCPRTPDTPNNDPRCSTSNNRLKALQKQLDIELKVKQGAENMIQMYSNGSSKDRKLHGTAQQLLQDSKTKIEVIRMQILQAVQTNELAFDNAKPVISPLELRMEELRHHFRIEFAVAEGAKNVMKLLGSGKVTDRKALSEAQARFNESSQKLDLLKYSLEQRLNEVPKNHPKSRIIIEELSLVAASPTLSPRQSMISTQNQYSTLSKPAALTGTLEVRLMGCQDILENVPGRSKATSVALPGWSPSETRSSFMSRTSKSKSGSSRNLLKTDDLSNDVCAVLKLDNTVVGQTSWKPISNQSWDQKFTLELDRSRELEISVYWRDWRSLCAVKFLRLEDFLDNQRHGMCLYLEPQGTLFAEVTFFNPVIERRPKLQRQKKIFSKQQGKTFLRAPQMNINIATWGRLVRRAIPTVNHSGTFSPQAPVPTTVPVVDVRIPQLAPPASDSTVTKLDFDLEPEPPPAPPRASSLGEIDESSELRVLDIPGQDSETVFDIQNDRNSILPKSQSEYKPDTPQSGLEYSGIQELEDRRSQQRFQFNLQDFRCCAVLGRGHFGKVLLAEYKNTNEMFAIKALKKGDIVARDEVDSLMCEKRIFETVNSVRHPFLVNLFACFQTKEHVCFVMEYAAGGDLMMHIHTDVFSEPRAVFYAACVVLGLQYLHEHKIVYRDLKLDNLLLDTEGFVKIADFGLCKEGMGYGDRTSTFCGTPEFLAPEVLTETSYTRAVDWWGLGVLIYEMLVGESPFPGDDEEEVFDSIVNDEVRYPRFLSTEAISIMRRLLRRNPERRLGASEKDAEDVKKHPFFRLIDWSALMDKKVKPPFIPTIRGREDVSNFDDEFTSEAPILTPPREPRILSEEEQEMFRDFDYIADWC

Take `COC(=O)[C@@]1(O)C[C@H]2O[C@]1(C)n1c3ccccc3c3c4c(c5c6ccccc6n2c5c31)C(=O)NC4`: the residual activity in assay [1] is 2%; in assay [2], 0%; in [3] it was 10%; in [4] it was 1%; in assay [5], 9%; in assay [6], 2%. For the same compound, the residual activity in [7] was 19%; in assay [8], 0%; in [9] it was 1%; in assay [10], 1%.

`COc1ccc2c(c[n+](C)c3c4cc5c(cc4ccc23)OCO5)c1OC`: the residual activity was 92% in [4]; 92% in assay [5]; 87% in assay [6]; 84% in [7]; 52% in assay [8]; 92% in assay [10].

Take `C[S+]([O-])c1ccc(-c2nc(-c3ccc(F)cc3)c(-c3ccncc3)[nH]2)cc1` (stereo unspecified): the residual activity in assay [1] was found to be 105%; in [2], 90%; in [3], 101%; in assay [4], 99%; in assay [5], 125%; in assay [6], 107%. Besides, the residual activity in assay [7] came out at 145%; in [8] it was 104%; in [9] it was 103%; in assay [10], 107%.

`O=c1[nH]c2ccccc2n1C1CCN(Cc2ccc(-c3nc4cc5[nH]cnc5cc4nc3-c3ccccc3)cc2)CC1`: the residual activity turned out to be 100% in assay [1]; 108% in assay [2]; 108% in assay [3]; 110% in assay [4]; 86% in assay [5]; 97% in assay [6]. In addition, the residual activity in assay [7] came out at 75%; in assay [8], 37%; in assay [9] it was 112%; in assay [10], 115%.

Turning to `COc1ccc2c(c1)/C(=C/c1cnc[nH]1)C(=O)N2`, the residual activity in [1] was 97%; in [2] it was 39%; in assay [7], 122%; in assay [8], 63%; in assay [10] it was 40%.

With `CC(C)[C@H](CO)Nc1nc(Nc2cccc(Cl)c2)c2ncn(C(C)C)c2n1`, the residual activity in assay [7] was determined as 102%; in [8], 59%.

On to `CCc1nc(-c2ccc(OC)cc2)[nH]c1-c1ccncc1`, for which the residual activity in [9] worked out at 102%; in assay [10], 74%.

On to `O=C1Nc2ccc3ncsc3c2/C1=C/c1c[nH]cn1`, for which the residual activity in assay [1] worked out at 30%; in assay [2] it was 3%; in [3], 13%; in [4], 2%; in assay [5] it was 7%; in assay [6], 1%. In addition, the residual activity amounted to 49% in assay [7], 18% in assay [8], 4% in [9] and 2% in [10].

As for `O=[N+]([O-])/C=C/c1ccc2c(c1)OCO2`, the residual activity in assay [1] was determined as 105%; in assay [2], 105%; in assay [3] it was 107%; in assay [4], 106%; in assay [5], 101%; in [6], 90%. The residual activity in assay [7] turned out to be 85%; in [8], 70%; in assay [9] it was 102%; in assay [10] it was 107%.

For the compound `CCn1cnc2c(Nc3cccc(Cl)c3)nc(N[C@@H]3CCCC[C@@H]3N)nc21`, the residual activity in [1] worked out at 97%; in [2], 96%; in [3], 92%; in assay [4], 88%; in assay [5], 89%; in assay [6], 70%. Also, the residual activity in assay [7] amounted to 119%; in [8], 124%; in assay [9], 80%; in assay [10], 49%.

As to `c1cc(-c2cnn3cc(-c4ccc(OCCN5CCCCC5)cc4)cnc23)ccn1`, the residual activity in assay [3] stood at 73%; in assay [4], 25%; in assay [5], 66%; in [6], 12%; in assay [9], 47%; in assay [10], 6%.

`COc1cc2ncnc(Nc3ccc(OCc4ccccc4)cc3)c2cc1OC`: the residual activity in [1] came out at 98%; in assay [2] it was 98%; in assay [3], 115%; in [4] it was 125%; in assay [5] it was 72%; in assay [6] it was 88%. The residual activity in [7] amounted to 111%; in [8], 83%; in [9], 109%; in assay [10], 111%.

Consider `COc1cc(OC)c(/C=C2\C(=O)Nc3ccccc32)c(OC)c1`, for which the residual activity in [1] came to 108%; in [2] it was 105%; in assay [3], 97%; in [4] it was 108%; in [5] it was 83%; in [6], 73%. Further, the residual activity in assay [9] was 99%; in assay [10], 87%.

With `O=C1NC(=O)c2c1c1c3ccccc3n3c1c1c2c2ccccc2n1C1CCC3O1`, the residual activity stood at 92% in [1]; 90% in assay [2]; 84% in [3]; 73% in assay [4]; 76% in assay [5]; 74% in [6]. In addition, the residual activity turned out to be 47% in assay [9] and 25% in assay [10].

For the compound `CC(C)(C)c1cc(C=C(C#N)C#N)cc(Br)c1O`, the residual activity was 100% in [1]; 105% in [2]; 107% in [3]; 66% in [5]; 60% in assay [6]; 107% in assay [7]. Besides, the residual activity in assay [8] came out at 65%; in [9] it was 104%; in assay [10], 117%.

These data come from ChEMBL document CHEMBL2218924, “A broad activity screen in support of a chemogenomic map for kinase signalling research and drug discovery” (Biochem J, 2013).
